# From PubChem BioAssay AID488969 (Vanderbilt High Throughput Screening Facility, 2010)
# Over roughly 110,000 compounds, “z-score” has its median near -0.1; the highest 2% begin near 2. The sample holds the highest values, similar compounds and a random draw of the others, so the mix is not that of the screen. The source made the active and inactive calls.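 Rule for the calls: active = z-score in the third read window above 3 or below -3; inactive = the rest.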
# Target: Metabotropic glutamate receptor 8 (Rattus norvegicus) (UniProt P70579)
# Sequence (P70579 whole entry, looked up): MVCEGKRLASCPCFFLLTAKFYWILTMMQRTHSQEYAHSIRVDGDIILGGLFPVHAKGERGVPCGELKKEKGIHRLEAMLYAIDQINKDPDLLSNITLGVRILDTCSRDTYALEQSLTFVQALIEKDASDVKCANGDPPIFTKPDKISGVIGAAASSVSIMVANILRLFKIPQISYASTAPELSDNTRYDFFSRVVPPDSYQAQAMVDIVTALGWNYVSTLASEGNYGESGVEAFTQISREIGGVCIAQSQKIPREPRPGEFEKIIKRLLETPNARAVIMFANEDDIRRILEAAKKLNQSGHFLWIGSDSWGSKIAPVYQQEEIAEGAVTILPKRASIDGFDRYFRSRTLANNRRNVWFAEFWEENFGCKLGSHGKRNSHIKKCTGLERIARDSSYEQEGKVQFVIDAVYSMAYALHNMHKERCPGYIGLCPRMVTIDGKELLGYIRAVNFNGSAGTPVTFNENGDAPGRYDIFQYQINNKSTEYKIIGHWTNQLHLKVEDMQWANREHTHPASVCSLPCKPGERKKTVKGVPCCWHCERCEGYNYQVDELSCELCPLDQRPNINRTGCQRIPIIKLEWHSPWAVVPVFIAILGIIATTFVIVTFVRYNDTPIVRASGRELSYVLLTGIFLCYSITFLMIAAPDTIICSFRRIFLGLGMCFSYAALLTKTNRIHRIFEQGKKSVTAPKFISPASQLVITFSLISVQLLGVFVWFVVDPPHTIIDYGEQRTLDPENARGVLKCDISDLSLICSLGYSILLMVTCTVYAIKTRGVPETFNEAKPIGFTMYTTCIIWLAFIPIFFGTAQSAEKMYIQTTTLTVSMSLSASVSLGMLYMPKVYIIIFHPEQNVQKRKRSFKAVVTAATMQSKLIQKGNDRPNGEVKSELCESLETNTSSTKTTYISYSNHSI
# Experiment: mGluR8 Gi/Go-coupled signaling modulation – cell-based, rat, thallium flux, HTS, primary screen (AID 488969)
# Conditions: HEK293 rat mGluR8, GIRK (G protein-gated inwardly rectifying potassium channel) thallium flux, FluoZin2; at 10 µM; stronger effect = higher value; submaximal glutamate (EC20) added with thallium
row,Structure (SMILES),z-score
1,c1ccc(-n2ncc3c(N4CCCCC4)ncnc32)cc1,-0.259
2,CC(=O)Nc1nc2c(F)cccc2s1,0.033
3,CCCCCCC(=O)N/N=C1\CCCc2ccccc21,-0.118
4,Cc1[nH]n2c(=O)cc(C(C)C)nc2c1-c1ccccc1,-0.963
5,O=C1CN=C(Nc2cccc(C(F)(F)F)c2)N1C1CCCC1,-2.95
6,CC(Sc1ccccn1)C(=O)Nc1ccccc1 (stereo unspecified),-0.408
7,CC(=O)c1cccc(NC(=S)NC(=O)c2ccccc2)c1,1.63
8,NC(=O)C1CCN(c2ccc(C(F)(F)F)cc2[N+](=O)[O-])CC1,0.0305
9,COc1cc(C)c(S(=O)(=O)Nc2ccc(CC(=O)O)cc2)cc1C,2.01
10,CCOC(=O)c1c(-c2ccccc2)oc2ccc(O)c(CN3CCCC3)c12,1.41
11,COc1ccc(CNC(=O)c2cnc3n(c2=O)CCS3)cc1,-0.183
12,CN(C)c1nc(N)nc(CSc2n[nH]c(-c3ccccc3)n2)n1,-0.00289
13,O=C(Nc1ccc([N+](=O)[O-])cn1)c1cc(-c2cccc(Cl)c2)nc2ccccc12,-0.658
14,COc1cccc(C(=O)Nc2nnc(-c3cccs3)o2)c1,0.124
15,CCOC(=O)/C=C1\CC(=O)Nc2cc(C)c(C)cc2N1,0.197
16,COc1ccc(NC(=O)CSc2ccc(-c3ccccn3)nn2)cc1OC,-0.397
17,COc1ccc(CCCc2nnc(SCC(=O)Nc3nc(C)cs3)n2C)cc1,0.338
18,COC(=O)n1c(=S)oc2cc(Cl)ccc21,2.15
19,Cc1ccc(Cn2c(SCC(=O)N/N=C/c3ccc(C)o3)nc3ccccc32)cc1,-0.169
20,Cc1ccc(C)c(NC(=S)NNC(=O)c2sccc2C)c1,1.53
21,O=C(OCc1ccccc1)C1CCCN1C(=O)c1cccs1 (stereo unspecified),-0.219
22,CCN(C(=O)CN1CCN(c2ccccc2)CC1)c1c(N)n(Cc2ccccc2)c(=O)[nH]c1=O,-0.349
23,O=c1c2c(nc3c(-c4cccc(Br)c4)c[nH]n13)CCCC2,6.35 (active)

row,Structure (SMILES),z-score
1,O=C(NC(=S)Nn1cnc2c(cnn2-c2ccccc2)c1=O)c1ccccc1,-0.101
2,Cc1cc2cc(C(c3nnnn3C(C)(C)C)N(Cc3ccco3)CC3CCCO3)c(=O)[nH]c2cc1C (stereo unspecified),-0.208
3,CCc1c(-c2n[nH]c(=S)n2Cc2ccccc2)csc1C,2.88
4,Cc1ccc(OCC(=O)N/N=C/c2cccn2C)cc1,1.01
5,COc1ccc(C(C(=O)NC(C)(C)C)N(C(=O)CNC(=O)c2cccs2)c2ccc(C(C)C)cc2)cc1OC (stereo unspecified),-0.16
6,CCCn1c(=N)n(CC(O)COc2cccc(C)c2)c2ccccc21 (stereo unspecified),3.74 (active)
7,CC(C)(C)c1ccc(OCC(=O)NNC(=O)CCc2ccccc2)cc1,0.639
8,N/C(=N\OC(=O)Cc1cccc2ccccc12)c1ccccn1,0.135
9,O=c1[nH]cnc2scc(-c3ccc(F)cc3)c12,-0.0775
10,CCn1c(-c2nn(C)c(C)c2Cl)n[nH]c1=S,-0.461
11,COc1ccc(N2CCN(C(=O)NC34CC5CC(CC(C5)C3)C4)CC2)cc1,-0.0964
12,O=C(Cn1nc(Cc2cccnc2)c2ccccc2c1=O)N1CCN(C(=O)c2ccco2)CC1,-0.426
13,CN(C)S(=O)(=O)c1cccc(NC(=O)Cc2ccc(Cl)cc2)c1,4.58 (active)
14,O=C(CSCc1ccc(F)cc1)Nc1ccccc1,0.0848
15,CCCC(=O)Nc1ccc(C(=O)N/N=C2\CC(=O)CC(C)(C)C2)cc1,-0.113
16,CC1=C(C(=O)NCc2ccccc2)C(c2ccccc2OCC(N)=O)NC(=O)N1 (stereo unspecified),0.226
17,CCOCCN1CCN(c2c(CC)c(C)nc3cc(-c4cc(OC)cc(OC)c4)nn23)CC1,-0.938
18,CCCCN(CCCC)S(=O)(=O)c1ccc(C(=O)Nc2nnc(COC)o2)cc1,1.03
19,Cc1ccc(/C=N/Nc2nc(Cl)c(Cl)cc2Cl)s1,3.84 (active)
20,CCCN(/C=N/c1sc2c(c1C#N)CCCCC2)CCC,-0.155
21,ClCc1nnc(-c2ccccc2)o1,-0.143
22,O=C(NCCCCNC(=O)c1cccnc1)c1cccnc1,8.98 (active)
23,CCn1c(=O)c(C(=O)NCCc2ccccc2)c(O)c2ccccc21,0.613

row,Structure (SMILES),z-score
1,CCOC(=O)N1CCN(c2nnnn2-c2ccccc2)CC1,-0.14
2,CCCN1CNC(=S)N(c2ccc(C(=O)OCC)cc2)C1,-2.04
3,Cc1ccc(N(CC(=O)Nc2ccccc2C(=O)N2CCOCC2)S(C)(=O)=O)cc1,0.00258
4,CC(C)COC(=O)CCNc1n[nH]c(=O)[nH]c1=O,0.184
5,O=C(CCC(=O)OCC(=O)c1cccc([N+](=O)[O-])c1)Nc1ccccc1Cl,0.0825
6,Cc1ccc(-c2noc(CCC(=O)N(C)c3ccccc3C)n2)cc1,0.361
7,Fc1cccc2sc(Nc3nnc(-c4ccco4)o3)nc12,16 (active)
8,COc1ccc(C(=O)Nc2ccc(Cl)c(Cl)c2)c(OC)n1,-0.192
9,COc1ccccc1N1CCN(CCCC(=O)c2ccc(F)cc2)CC1,-0.123
10,O=C1c2ccccc2NC(c2ccc(-c3ccc(Br)cc3)o2)N1O (stereo unspecified),3.36 (active)
11,CN(C)S(=O)(=O)c1ccc(C(=O)Nc2ccccc2OC(F)(F)C(F)F)cc1,-0.525
12,COc1ccc(C(=O)NCc2ccccc2)cc1Br,-0.234
13,CC(C)NC(=O)CCCn1c(=S)[nH]c2cc3c(cc2c1=O)OCO3,0.566
14,CC1CN(C(=O)/C=C/c2cccc([N+](=O)[O-])c2)CC(C)O1 (stereo unspecified),-0.164
15,O=C(N/N=C/c1cnc2ccccc2n1)c1cccc(F)c1,0.223
16,CS(=O)(=O)NCC(c1cccnc1)N1CCN(c2ccc(F)cc2)CC1 (stereo unspecified),-0.636
17,COc1ccc2c(CC(=O)NC3CCCc4ccccc43)coc2c1 (stereo unspecified),-0.484
18,CCCCc1ccc(NC(=S)Nc2ccc(Nc3ccc(OC)cc3)cc2)cc1,-0.0123
19,CCOP(=O)(O)c1ccccc1OCCCCCOc1ccccc1P(=O)(O)OCC,-0.285
20,CCOc1ccc(C2c3c(oc4ccccc4c3=O)C(=O)N2CCCN2CCOCC2)cc1 (stereo unspecified),-0.851
21,O=C(COc1ccccc1)Nc1ccc2c(c1)Cc1cc(NC(=O)COc3ccccc3)ccc1-2,-0.155
22,O=C(CSc1nc2ccccc2[nH]1)N/N=C/C=C/c1ccccc1[N+](=O)[O-],-0.487
23,CCOC(=O)c1c(-c2ccc(OC)cc2)nc2nonc2c1N,0.0715

row,Structure (SMILES),z-score
1,CC(C)NC(=S)N/N=C/c1ccc(N2CCOCC2)cc1,0.522
2,CCC1(C)Cc2c(sc3[nH]c(=S)n(Cc4ccccc4)c(=O)c23)CO1 (stereo unspecified),8.14 (active)
3,COCCNC(=O)c1cnn2c1NC(c1ccco1)CC2C(F)(F)F (stereo unspecified),0.0267
4,C/C(=N\NC(=O)Nc1ccccc1)c1ccc2ccccc2c1,-0.112
5,CCOC(=O)c1cc(CC)sc1NC(=O)c1cc(OC)c(OC)c(OC)c1,0.399
6,Cc1cc(NC(=O)CSc2nc3ccsc3c(=O)n2NC(=O)c2ccccc2)no1,3.32 (active)
7,CCOC(=O)c1sc(NC(=S)NC(=O)c2ccccc2Cl)c(C(=O)OCC)c1C,0.214
8,CCC/C(=N\NC(=O)c1ccccc1C)c1ccccc1,-0.166
9,CCC(=O)NC(NC(=S)Nc1c(C)n(C)n(-c2ccccc2)c1=O)C(Cl)(Cl)Cl (stereo unspecified),-0.491
10,CN1CCN(CCCNC(=O)c2ccc3c(c2)N(Cc2ccccc2)CCS3)CC1,0.775
11,O=C1NN(c2ccccc2)C(=O)/C1=C/c1coc2ccccc2c1=O,-0.738
12,CCC(=O)N1CCN(c2nc3ccccc3s2)CC1,-0.0557
13,COc1ccccc1NC(=S)N(CCc1c(C)[nH]c2ccccc12)Cc1cccs1,0.381
14,O=C(O)CCC(=O)NC1CCCCCCC1,3.34 (active)
15,CCS(=O)(=O)NCCc1csc(-c2ccccc2)n1,-0.276
16,CC12CC(NC(=O)N1c1cccc(C(=O)N3CCN(c4ccccc4)CC3)c1)c1ccccc1O2 (stereo unspecified),-0.354
17,Cc1cccc(NS(=O)(=O)c2ccc3c(c2)OCCO3)c1,2.76
18,CCC(C)(C)n1nnnc1CN1CCN(c2nc3cc(OC)ccc3cc2C#N)CC1,-1.2
19,COc1ccccc1CNC(=S)NCCc1ccccc1,-0.133
20,Cc1ccc(-c2nc3ccccc3o2)cc1NC(=S)NC(=O)c1cccs1,1.65
21,O=c1[nH]c2sc3c(c2c(=O)n1Cc1ccccc1)CCC3,-0.117
22,CCn1c(SCC(=O)Nc2nnc(C)s2)nnc1-c1ccco1,-0.0211
23,COc1ccc(-n2c(=S)[nH]c3sc4c(c3c2=O)CCc2ccccc2-4)cc1,0.114

row,Structure (SMILES),z-score
1,COc1ccc(C)cc1S(=O)(=O)Nc1ccccc1C,-0.428
2,O=C(O)c1cccc(-c2ccc(/C=N/NC(=O)c3cccnc3)o2)c1,-0.216
3,Cc1cccc(NC(=S)/N=C(\N)Nc2nc(C)c3ccc(C)cc3n2)c1,-0.215
4,Cc1ccc2c(c1)N(C(=O)c1ccco1)C(C)(C)c1ssc(=S)c1-2,-0.788
5,CCOC(=O)c1c(NC(=O)COc2cccc3c2CCN(CC)C3=O)sc2c1CCC2,-0.925
6,CC1CCc2c(sc(NC(=O)C(=O)NCc3ccco3)c2C#N)C1 (stereo unspecified),11.4 (active)
7,COc1ccc(NC(=O)CSc2nc(N)c3cc4c(nc3n2)CCCC4)cc1,-0.916
8,Cc1cc(C)n(-c2nc3ccccc3nc2NCCc2ccccc2)n1,-0.16
9,CCCn1nnc(NC(=O)COc2ccc(C3CCCCC3)cc2)n1,2.04
10,Cc1ccc(Nc2c(-c3ccc(C)o3)nc3cnccn23)cc1,2.11
11,COc1ccc(Sc2cc(C(F)(F)F)nc(-c3ccccn3)n2)cc1,-0.417
12,CCCCN1C(=O)c2ccccc2C1C(=O)NC1CCCC1 (stereo unspecified),3.2 (active)
13,CC1=C(CC/C(C)=N/NC(N)=S)C(C)(C)CCC1,1.85
14,Cc1ccc(C2c3c(oc4ccc(Cl)cc4c3=O)C(=O)N2CCCN2CCOCC2)o1 (stereo unspecified),3.95 (active)
15,O=C1c2ccccc2NC(c2ccc(-c3cccc(Cl)c3)o2)N1O (stereo unspecified),2.57
16,N#Cc1c(-c2ccncc2)c2c([nH]c1=S)CCCC2,-0.164
17,CCCCn1c(/N=C/c2ccc3c(c2)OCO3)nc2ccccc21,-0.738
18,O=c1cc(O)nc(SCc2ccccc2)n1-c1ccc(F)cc1,-0.305
19,OCCN(CCO)CC(O)COCCC12CC3CC(CC(C3)C1)C2 (stereo unspecified),0.239
